TRHR enhancer: TRH receptor (human) allosteric enhancement; TRHR cells, fluo-8 calcium fluorescence, EC20 TRH enhancement; AID 493056; actives 0.66% (n = 360,000); enhancement, % at 2 µM; in the data active means enhancement above about 30%; further: 0% is about no effect
Target sequence (P34981 whole entry, looked up): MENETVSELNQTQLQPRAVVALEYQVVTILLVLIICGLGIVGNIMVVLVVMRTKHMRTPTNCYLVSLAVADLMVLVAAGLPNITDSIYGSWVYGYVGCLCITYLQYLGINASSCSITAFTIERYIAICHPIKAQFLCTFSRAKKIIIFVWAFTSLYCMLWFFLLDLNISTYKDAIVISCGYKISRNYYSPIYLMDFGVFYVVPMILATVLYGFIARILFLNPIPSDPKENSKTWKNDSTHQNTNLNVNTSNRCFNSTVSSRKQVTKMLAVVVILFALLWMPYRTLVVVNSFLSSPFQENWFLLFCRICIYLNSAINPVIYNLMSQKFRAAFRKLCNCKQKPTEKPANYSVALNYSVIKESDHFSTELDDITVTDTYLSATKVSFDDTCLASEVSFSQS
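Enhancer read-out: after compound pinning and an initial kinetic agonist-mode read, an EC20 of TRH (10 nM final) was injected and fluo-8 calcium signal (Ex 480/Em 530) followed at 1 s/cycle for 100 cycles in TRHR-expressing cells.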
TRHR agonist: activates the human TRH receptor. P34981. TRHR cells, calcium flux fluo-8, FDSS agonist mode. activation, % at 2 µM. actives 0.18% (n = 360,000); further: 0% is about no effect
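Fluo-8-loaded TRHR cells; 10 s baseline, compound added, kinetic Ca2+ fluorescence read 1/s, agonist mode.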
D1 PAM: potentiators of human D1 dopamine receptor. P21728. HEK293 TREx D1 cells, calcium flux, dopamine EC20 potentiation. potentiation, % at 10 µM. actives 0.036% (n = 360,000); in the data active means potentiation above about 30%; further: 0% is about no effect
D1 antag: human D1 dopamine receptor antagonism. HEK293 TREx D1 cells, calcium flux, dopamine EC80; stronger effect = lower value. activity change, negative = inhibition, % at 10 µM. actives 3.2% (n = 360,000). AID 504652; in the data active means activity change below about -30%; further: on the % scale 0 is the no-effect control and ±100 the full control effect
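HEK293 T-REx cells expressing inducible, force-coupled D1 receptor; no-wash Ca dye, 30–90 min RT. Cmpd → 180 s read at 1 Hz → EC80 DA → 180 s read.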
D1 agonist: activates the human D1 dopamine receptor; HEK293 T-REx D1 cells, calcium flux, agonist mode; activation, % at 2 µM; actives 1% (n = 360,000); further: 0% is about no effect
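Tetracycline-induced HEK293 TREx D1 cells, force-coupled to calcium signalling, were dye-loaded with a no-wash calcium kit. Compound was pin-added after a 10 s baseline. Fluorescence was read kinetically at 1 cycle/s for 180 s, with calcium rises flagged as agonism.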
Starred values were filed as active, the others as inactive. Sampled rows, rich in hits. Any-hit rate of the full collection: about 4.6%. Unless noted, no stated cut-off is given here; in the data, active means activation above about 30%; inactive means the rest.

SMILES	TRHR enhancer	TRHR agonist	D1 PAM	D1 antag	D1 agonist
O=C(CC1C(=O)NCCN1CCCc1ccccc1)NCCc1ccccc1F (stereo not given)	-6	-1	2	-29	34*
COc1ccc2c(c1)-c1nc(/N=C/c3cccc(OC)c3O)sc1CC2	2	-1	-2	7	0
CC(C)c1ccc(OC(=O)c2cccc(S(=O)(=O)N3CCN(C)CC3)c2)cc1	15	-1	-12	-28	9
O=C(CSc1n[nH]c(=O)n1C1CC1)c1ccc2c(c1)OCCO2	-1	-1	-2	-1	13
CC(C)c1ccc(NC(=O)CSc2nc3ncccc3[nH]2)cc1	2	-1	-2	-17	6
O=C(CN1CCCCC1)N=Nc1c(O)[nH]c2ccccc12	-8	0	-4	3	-1
Cn1nc(-c2ccccc2)c(C#N)c1Sc1cccc(Cl)c1	15	-2	-4	-22	88*
O=C(c1ccco1)N1CCN(c2nc(-c3ccc(F)cc3)cs2)CC1	3	0	-6	-42*	2
Cc1c(NS(=O)(=O)c2cccc([N+](=O)[O-])c2)c(=O)n(-c2ccccc2)n1C	3	0	-3	2	0
CCOC(=O)c1cc(-c2ccccc2)n(CCCC(=O)Nc2ccc(C)c(Cl)c2)c1C	7	1	-8	-3	7
CC(C)c1ccc(Nc2c(-c3ccccn3)nc3ccccn23)cc1	-6	0	0	-34*	4
O=C(COC(=O)c1ccc([N+](=O)[O-])s1)Nc1ccc(F)cc1	-6	-1	-3	-38*	4
O=C(COc1cc2oc(=O)c3c(c2cc1Cl)CCC3)Nc1ccccn1	-6	0	5	-11	2
CCCCN1C2CCCC1CC(NC(=O)C1CCCCC1)C2 (stereo not given)	2	0	-3	-55*	1
CCOc1ccc(NCc2cccn2-c2nnc(N3CCC(C(=O)NCc4ccc(C)cc4)CC3)s2)cc1	-7	0	-3	-3	-1
COc1cccc(N(CC(=O)NC2CCCCC2)C(=O)c2snc(C(N)=O)c2N)c1	27	0	-11	-35*	-1
NS(=O)(=O)c1ccc(CCNCc2ccccc2OCc2ccc(Cl)cc2)cc1	-6	2	-8	-48*	53*
CC1CCCCN1C(=O)c1ccc(Br)o1 (stereo not given)	32*	0	-1	6	4
CCCCOc1ccc(C(=O)Nc2cc(C)c(OCC(=O)N3CCOCC3)c(C)c2)cc1	2	0	-28	-40*	5
CS(=O)(=O)N(Cc1ccccc1)c1ccc(C(=O)NC2CCCCC2O)cc1 (stereo not given)	-6	0	-5	-3	0
CCC1CCCCN1C(=O)c1cc2c(=O)n3cccc(C)c3nc2s1 (stereo not given)	39*	0	5	5	0
O=C(COC(=O)CCOc1ccccc1)Nc1ncc(Cl)cc1Cl	1	0	3	-60*	0
CCOC(=O)c1sc2cccc(F)c2c1S(=O)(=O)Nc1ccccc1F	2	1	-5	4	3
CCOc1ncccc1C(=O)NNC(=O)c1cccc(S(=O)(=O)Nc2ccc(OC)cc2)c1	-5	0	-14	-46*	3
CC(OC(=O)CCCN=C1NS(=O)(=O)c2ccccc21)C(=O)c1ccccc1 (stereo not given)	5	8	0	-1	45*
SMILES	TRHR enhancer	TRHR agonist	D1 PAM	D1 antag	D1 agonist
CC(C)(C)NS(=O)(=O)c1ccc(CCC(=O)Nc2ccc3c(c2)OCCO3)cc1	9	0	-2	5	2
Cc1ccc(C)c(OCCn2cc(C(=O)O)c3ccccc32)c1	-4	0	-11	-40*	4
N#Cc1nc(Nc2cccc(F)c2)nc(NC2CCCC2)n1	0	0	-6	-34*	14
CCN1CCN(S(=O)(=O)c2ccc(OC)c(NC(=O)c3ccccc3)c2)CC1	1	0	0	-48*	3
Cc1cccc(N2CCN(S(=O)(=O)c3ccc4[nH]c(=O)ccc4c3)CC2)c1C	-1	0	-7	-35*	13
CC(=O)c1sc2nc(-c3cccs3)ccc2c1N	-5	-1	-2	1	11
C=CCNC(=O)/C(C#N)=C/c1cc(Br)ccc1OC	-1	0	-7	3	1

Source: PubChem (National Center for Advancing Translational Sciences (NCATS))
